Bioassay records (PubChem BioAssay)
Rows were chosen to be rich in hits. Some 1.7% of all compounds tested hit in one or more screens of this group.
ugtP null kill: compounds lethal to S. aureus RN4220 ugtP deletion mutant; OD600 growth, 16 h; growth inhibition, % (no concentration beside the values); 0.54% of 330,000 active; in the data active means growth inhibition above about 68%;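 further: plate controls were untreated wells for no effect and antibiotic for full effect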
Sa RN4220 lethal: kills Staphylococcus aureus RN4220; S. aureus RN4220 growth, OD600, 16 h; inhibition, % (concentration not given with the values); 0.33% of 330,000 active; AID 1259311; in the data active means inhibition above about 85%;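 further: plate controls were untreated cells for no effect and reference antibiotic for full effect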
Mtb hypoxia rep: reduces hypoxia-regulated biosensor signal in M. tuberculosis; AID 1159583; fluorescence inhibition, % (test concentration not listed); 0.1% of 300,000 active; M. tuberculosis hypoxia-regulated fluorescent reporter, fluorescence; in the data active means fluorescence inhibition mostly above about 23%, no sharp cut-off; inactive means mostly below about 17%
PfHsp40 rescue: rescue of PfHsp40-mediated yeast toxicity; S. cerevisiae expressing PfHsp40, growth rescue, ATP luminescence; growth rescue, % at 12.5 µM; 0.68% of 340,000 active; in the data active means growth rescue above about 28%, passing the limit was not always enough;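 further: yeast W303a lacking pdr1 and pdr3 grown in galactose medium; growth measured after three days at 30 °C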
Vc quorum ag-1: inducers of Vibrio cholerae quorum light production without autoinducers; V. cholerae BH1578 lux reporter, luminescence, 6 h; activation, % at 18.7 µM; 0.16% of 350,000 active; AID 588436; in the data active means activation mostly above about 9.7%, no sharp cut-off
CCHFV vOTU inh: CCHFV vOTU protease inhibition | Pep-AMC fluorescence | inhibition, % at 11.5 µM | 0.55% of 370,000 active | AID 651958; in the data active means inhibition above about 30%; further: 0% = vehicle wells with enzyme and 100% = no enzyme wells
Vc quorum ag-2: inducers of V. cholerae quorum light production without autoinducers; 620 tested, under 10 active; shares compounds with Vc quorum ag-1; activation, % at 50 µM; V. cholerae BH1578 lux reporter, luminescence, 6 h; call rule not given here
* marks the source's active call; other numbers are inactive results; i = inactive; u = inconclusive; x = not tested or not shown; + = active, no number.

SMILES	ugtP null kill	Sa RN4220 lethal	Mtb hypoxia rep	PfHsp40 rescue	Vc quorum ag-1	CCHFV vOTU inh	others
O=C(CC1CC=CCC(NC(=O)OCC2c3ccccc3-c3ccccc32)C(=O)OC(c2ccccc2)CNC1=O)NCCO (stereo not given)	2	7	6	x	x	x
O=C(c1cccc(S(=O)(=O)N2CCc3ccccc32)c1)N1CCOCC1	2	3	8	1	288*	9	Vc quorum ag-2=0
O=C(Nc1ccc(Br)cc1)C1Cc2ccccc2OC1=NO (stereo not given)	7	4	5	x	x	x
COc1ccc(Cc2nn[nH]n2)cc1	6	6	5	-1	7.6*	0	Vc quorum ag-2=0
O=C(CSc1nnc2ccccn12)c1ccc2c(c1)OCCO2	9	0	x	1	+	17	Vc quorum ag-2=i
C#Cc1ccc(C2C=C(C(=O)NCc3ccccc3)OC(OCCCCO)C2)cc1 (stereo not given)	-11	-5	6	x	x	x
COC(=O)c1nnn(-c2nonc2N)c1CSc1nc2ccccc2s1	7	-4	x	3	25*	-2	Vc quorum ag-2=0
O=C(OCC#CCSc1nnc(-c2ccc(Br)cc2)o1)c1cccs1	-1	9	41*	2	0	7
Cc1ccc(Nc2cc(-n3nc(C)cc3C)ncn2)c(C)c1	-8	1	10	-1	2	-1
CN(C)CC(C)(C)CNC(=O)c1cc(=O)c2ccccc2o1	-2	2	5	-1	12	1	Vc quorum ag-2=0
O=C(Nc1cccc(-c2ccc(N3CCOCC3)nn2)c1)c1ccccc1Cl	8	8	6	-1	14	5	Vc quorum ag-2=1
Cc1cc(C(=O)OCC(=O)Nc2c(Cl)cccc2C(F)(F)F)c(C)o1	3	5	6	2	9	-3	Vc quorum ag-2=1
CCOC(=O)C1CCN(C(=O)Nc2ccc3c(c2)nc(C)n3C)CC1	8	5	-1	-2	u	-4	Vc quorum ag-2=0
O=C(NC(NC(=S)Nc1cccc(Cl)c1)C(Cl)(Cl)Cl)OCc1ccccc1 (stereo not given)	96*	90*	-3	-1	0	-6
CC(C)Cn1nc(C(=O)Nc2cccc(S(=O)(=O)N3CCCC3)c2)c2ccccc2c1=O	5	5	3	1	i	3
COc1cc2c(c(OC)c1OC)C(c1ccc(C)cc1)CC(=O)O2 (stereo not given)	5	2	-10	0	18	1	Vc quorum ag-2=1
Cc1ccc(Oc2ccc(S(=O)(=O)N3CCOCC3)cc2C(N)=O)c(-n2nc3ccccc3n2)c1	-8	-8	x	1	25*	-3	Vc quorum ag-2=1
CCOC(=O)CNc1c(-c2ccc(Cl)cc2)nc2cnccn12	-12	-6	x	1	25*	-159	Vc quorum ag-2=0
COc1ccc(Cl)cc1NC(=O)CN1CCc2ccccc2C1	0	-3	8	-1	107*	15	Vc quorum ag-2=278
CC(C)n1nnnc1SCC(=O)c1ccc2c(c1)OCCO2	4	4	5	24	+	9	Vc quorum ag-2=i
Cc1nnc2c3ccccc3c(-c3ccc(O)cc3)nn12	-6	-4	12	-1	84*	-1	Vc quorum ag-2=412
Cc1ccc(-c2nnc(NC(=O)c3ccc([N+](=O)[O-])o3)o2)c(C)c1	92*	-3	x	6	i	3
Cc1ccc(C=NN=Cc2ccc(C)s2)s1	11	11	2	x	x	x
CCc1nc(NCCCN2CCOCC2)c2oc3ccccc3c2n1	3	6	10	3	12	0	Vc quorum ag-2=0
Cc1csc(NC(=O)Cc2nn(C)c(=O)c3ccccc23)n1	-3	-4	x	0	25*	-4	Vc quorum ag-2=0
SMILES	ugtP null kill	Sa RN4220 lethal	Mtb hypoxia rep	PfHsp40 rescue	Vc quorum ag-1	CCHFV vOTU inh	others
CCCCCCCCCn1c2c(c(=N)c3c1CCC3)CCC2	101*	100*	24	-1	1	x
CSC(=S)N/N=C/c1ccc(Br)cc1	x	x	x	-1	x	15
Cc1ccc(NN=C(Sc2nnnn2-c2ccccc2)C(=O)c2ccccc2)cc1	6	5	5	x	x	x
CCn1nnnc1SCC(=O)c1ccc2c(c1)OCCO2	-3	-4	3	-1	+	8	Vc quorum ag-2=i
Cc1ccccc1OCC(=O)NN=Cc1sc(=O)n(Cc2cccc(C(=O)O)c2)c1Cl	6	6	-5	x	x	x
O=C(NN=Cc1ccncc1)NC1CCCCC1	1	2	12	x	x	x
CC(=O)C(=NNc1cccc(Cl)c1)Sc1nnc(-c2ccccc2)n1-c1ccccc1	12	12	10	x	x	x
COc1nc(NN=Cc2ccc(-c3ccccc3[N+](=O)[O-])o2)nc(N2CCOCC2)n1	-9	6	5	x	x	x
CCOc1ccc(S(=O)(=O)Nc2ccccc2C(=O)NN=Cc2c(OC)ccc3ccccc23)cc1	0	9	-1	x	x	x
CC(=O)N1CCC(=O)N(C(C)C)c2ccccc21	-4	-12	19	0	25*	-6	Vc quorum ag-2=0
COc1ccccc1NC(=O)COC(=O)c1ccc2c(c1)OCCO2	4	7	11	-1	52*	-3	Vc quorum ag-2=7
Cc1ccc2c(c1)C(=O)N1C3c4cc(Br)ccc4OCC3C(c3ccccc3)[C@]1(C)C(=O)N2 (stereo not given in full)	-16	-4	-3	x	x	x
Oc1ccc(Nc2nc(-c3ccccc3)nc3ccccc23)cc1	15	-7	5	-1	i	x
Cc1nnc(NN=Cc2cc(C)n(-c3ccc(F)cc3)c2C)n1N	6	11	x	x	x	x
O=[N+]([O-])c1ccc(N2CCOCC2)c2c1no[n+]2[O-]	x	x	x	x	35*	22	Vc quorum ag-2=1
CC(Nc1n[nH]c(=O)[nH]c1=O)C(=O)NN=Cc1cccs1 (stereo not given)	-11	-7	-6	x	x	x
Cc1ccnc(-n2c(C)cc(C=NNC(=O)COc3cccc4cccnc34)c2C)c1	6	4	16	x	x	x
CC(=O)N1CCN(C(=O)COc2ccc(Br)cc2)CC1	23	23	1	1	17*	8	Vc quorum ag-2=0
Cc1cc2c(ncn2C)c(NS(=O)(=O)c2cc(Cl)ccc2Cl)c1C	4	17	2	0	17*	-9	Vc quorum ag-2=0
COC(=O)c1ccc(C=NNC(=O)CC(=O)NCC(C)C)cc1	8	1	x	x	x	x
CCOC(=O)CSc1nc(N)c(C#N)c(-c2cccs2)c1C#N	2	3	x	0	44*	2	Vc quorum ag-2=0
